ELG1 genotoxic: genotoxicity induction in ELG1-luciferase HEK293T cells. HEK293T ELG1-luciferase reporter, luminescence, 16 h. Potency, µM (highest dose often 46 µM), inactives show top-dose activity change, positive = activation, usual class: activators. 330,000 tested, 1.3% active; further: % of control where 0% means no effect; nearly all actives have a fitted effect of over 60% in size
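HEK293T cells expressing luciferase-tagged ELG1 were treated with compound or DMSO for 16 hr at 37°C. Luciferase activity was then read after 30 min with ONE-Glo at room temperature; rising signal flags genetic stress.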
Rab9 promoter act: Rab9 promoter activation; AID 485297; 320,000 tested, 2.8% active; Potency, µM (titrated, usually from 9.22 µM), for the others: top-dose activation, negative = inhibition, actives largely listed as activators; Huh7 Rab9 promoter-luciferase reporter, luminescence, 24 h; further: % of control where 0% means no effect; nearly all actives have a fitted effect of over 60% in size
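Luciferase signal after 10 min detection reagent at ambient indicates Rab9 promoter upregulation; stably transfected Huh7 cells were treated 24 h with compound in DMSO at 37 °C, 5% CO2.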
FLuc modulator: inhibits or activates purified firefly luciferase, miR-21 counter-screen; P08659; purified FLuc, Km substrates, luminescence inhibition; Potency, µM (doses to about 57.5 µM), for the others: top-dose activity change, negative = inhibition, most hits filed as inhibitors; 360,000 tested, 6.9% active;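 further: plate controls were vehicle for no effect and reference inhibitor for full effect; nearly all actives have a fitted effect of over 55% in size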
Target sequence (P08659 whole entry, looked up): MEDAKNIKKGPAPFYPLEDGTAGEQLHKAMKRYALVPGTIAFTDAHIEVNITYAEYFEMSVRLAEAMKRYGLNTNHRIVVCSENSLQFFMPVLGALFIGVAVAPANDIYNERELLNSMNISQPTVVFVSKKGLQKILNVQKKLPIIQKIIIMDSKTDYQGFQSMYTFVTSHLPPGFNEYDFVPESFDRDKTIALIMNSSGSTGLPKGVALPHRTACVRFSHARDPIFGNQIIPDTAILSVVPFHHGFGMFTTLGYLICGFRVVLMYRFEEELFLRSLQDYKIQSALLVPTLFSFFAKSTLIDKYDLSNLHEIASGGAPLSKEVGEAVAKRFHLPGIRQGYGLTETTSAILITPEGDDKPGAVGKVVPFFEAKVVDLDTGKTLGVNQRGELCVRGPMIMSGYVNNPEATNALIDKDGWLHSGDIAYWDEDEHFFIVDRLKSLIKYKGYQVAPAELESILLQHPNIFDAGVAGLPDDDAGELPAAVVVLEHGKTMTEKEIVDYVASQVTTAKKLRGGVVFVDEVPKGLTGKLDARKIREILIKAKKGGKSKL
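Biochemical qHTS of compounds, final roughly 60 µM downward over six points, against 10 nM purified firefly luciferase using Km concentrations of substrates (10 uM D-luciferin, 10 uM ATP) in Tris acetate pH 7.5 buffer; luminescence output.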
ELG1 repair inh: ELG1-dependent DNA repair inhibition; Potency, µM (series often up to 46.1 µM), for the others: at the highest dose activity change, negative = inhibition, usual class: inhibitors; AID 504467; HEK293T ELG1-luciferase reporter, luminescence, 16 h; DNA damage induced by 5-fluorouridine; 330,000 tested, 2.3% active; further: on the % scale 0 is the no-effect control and ±100 the full control effect; nearly all actives have a fitted effect of over 55% in size
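Quantitative HTS, concentration-response format. 2,000 cells/well co-treated with 5-fluorouridine and compound, 16 hr in 5% CO2 at 37 °C; ONE-Glo luminescence read after 30 min.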
NPC1 prom act: activates the NPC1 promoter | Huh7 NPC1 promoter luciferase reporter, 24 h | Potency, µM (titrated, usually from 9.22 µM), for inactives: top-dose activation, hits mostly activators | 320,000 tested, 2.4% active; further: % of control where 0% means no effect; nearly all actives have a fitted effect of over 60% in size
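Luminescence from an NPC1 promoter-driven luciferase reporter in stably transfected Huh7 cells was measured after 24 h compound treatment at 37 °C, followed by 10 min ambient incubation with luciferase detection reagent.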
SMN2 splice up: increases expression of the SMN2 splice variant | Potency, µM (top dose mostly 46.1 µM), for inactives: at the highest dose activity change, positive = activation, most hits filed as activators | AID 1458 | HEK293 SMN2-luciferase splicing reporter, luminescence, 30-36 h | 210,000 tested, 2.8% active; further: % of control where 0% means no effect; nearly all actives have a fitted effect of over 55% in size
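HEK293 cells carry an SMN2 minigene-luciferase reporter in which exon 7 inclusion puts luciferase in frame. Cells were seeded at 2000 cells/well, attached for 10-12 hours, then exposed to compounds for 30-36 hours at 37C before ONE-Glo luminescence.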
Numbers without * were called inactive; ? = inconclusive; . = no result given; [ ] = dose if it differs, or a comment. Rows were chosen to be rich in hits. Some 9.3% of all compounds tested hit in one or more screens of this group. The call rests on the fitted dose curve; in most records, active means well fitted curve in the direction sought with a large enough effect; inconclusive means small, poorly fitted or top-dose-only effect, or another doubt; inactive means no such curve, though single readings can be large; an effect the other way counts as inactive or inconclusive. Potency means the concentration at half of the fitted maximal effect.

SMILES	ELG1 genotoxic	Rab9 promoter act	FLuc modulator	ELG1 repair inh	NPC1 prom act	SMN2 splice up
Brc1ccc(-c2ccccc2)cc1	2%	-9%	-2%	14%	8%	5%
CCOC(=O)c1ccc(NC(=S)Nc2ccc(Cl)cn2)cc1	8%	?	-2%	1%	25%	.
Cc1ccccc1C(=O)Nc1nc(-c2cccnc2)cs1	3%	2%	-2%	0%	15%	.
Cc1cc(=O)[nH]c(SCC(=O)NCC2CCCCC2)c1C#N	2%	-4%	?	-5%	-3%	4%
CCCCn1c(=O)[nH]c2nc3cc(N)ccc3nc2c1=O	17%	3.2µM*	-26%	?	?	?
Cc1ccc(O)c(-c2cc(C(=O)Nc3ccc(S(=O)(=O)N4CC(C)OC(C)C4)cc3)[nH]n2)c1 (stereo unspecified)	-8%	-15%	0%	8.2µM*	-4%	-83%
Cc1cccn2c(=O)c(C(=O)N3CCN(c4ccc(Cl)cc4)CC3)cnc12	.	.	-3%	.	.	.
Cc1csc(NC(=O)CSc2nnnn2C)n1	?	?	?	?	25%	14µM*
CCN(CC)S(=O)(=O)c1ccc2nc(NC(=O)c3ccccc3OC)sc2c1	.	.	0%	.	.	.
COc1ccc(NC(=O)c2sc3nc4c(cc3c2N)CCCCCC4)c(OC)c1	.	.	2%	.	.	-3%
COc1ccc(/C=C/C(=O)c2ccc(O)cc2O)cc1	.	.	.	.	.	-5%
CC(C)c1ccccc1OCC(=O)Nc1ccccc1C(=O)N1CCOCC1	-15%	3%	1%	-17%	-2%	.
CC(=O)N1CCN(c2ccc(Oc3ncnc4sccc34)cc2)CC1	-23%	3%	2%	21µM*	0%	-48%
CCOC(=O)c1c(NC(=O)COc2ccc(OC)cc2)sc(C(=O)N(CC)CC)c1C	.	.	-12%	.	.	-41%
CC(C)C(=O)Nc1cccc(C(=O)Nc2cc([N+](=O)[O-])ccc2F)c1	0%	-4%	?	-12%	-5%	20%
CCOC(=O)c1c(C)nc2sc3c(=O)[nH]cnc3c2c1-c1ccc(OC)cc1	2%	-5%	0%	21µM*	-4%	20%
Fc1ccc(/C=N/Nc2nc3ccccc3[nH]2)cc1F	10%	29%	12µM*	?	?	12%
CCN(CC)S(=O)(=O)c1ccc(N2CCOCC2)c(NC(=O)CC23CC4CC(CC(Br)(C4)C2)C3)c1	0%	1%	1%	9.2µM*	-7%	-13%[1.84 µM]
COc1ccc2nc3c(cc2c1)Cc1ccccc1-3	.	.	.	.	.	0.5µM*
C/C(=N\Nc1ccccn1)c1cccs1	?	3.2µM*	6.7µM*	?	3.5µM*	32µM*
CCCc1ccc(C2Sc3ccccc3NC3=C2C(=O)c2ccccc23)cc1 (stereo unspecified)	.	.	-3%	.	.	-18%
Cc1ccccc1C(=O)Nc1ccc(O)cc1C(=O)O	-1%	-2%	?	-10%	0%	4%
CCC(=O)Nc1cnc(NC(=O)c2cccc(F)c2)cc1C	?	0.71µM*	9.5µM*	?	1.6µM*	11µM*
CCS(=O)(=O)NCCc1csc2nc(-c3ccc(C)cc3)nn12	.	.	-3%	.	.	.
CC(C)CC(NC(=O)C(CO)NC(=O)C1CCC(=O)N1)C(N)=O (stereo unspecified)	0%	0%	0%	6%	-7%	8%
SMILES	ELG1 genotoxic	Rab9 promoter act	FLuc modulator	ELG1 repair inh	NPC1 prom act	SMN2 splice up
c1ccc(-c2csc(NC3CCCCC3)n2)cc1	5.2µM*	1µM*	1.7µM*	?	0.79µM*	.
O=C(N/N=C/c1cn(Cc2ccccc2)c2ccccc12)c1cc(O)cc(O)c1	3%	-7%	24µM*	14%	-4%	.
CCOC(=O)C1=NN(c2ccc(Cl)cc2)C(=O)C1	?	?	9.5µM*	?	?	.
COc1ccc(OCC(=O)NC2CCCN(Cc3ccc(Cl)cc3)C2)cc1 (stereo unspecified)	-17%	7%	1%	8.2µM*	0%	.
CC(=O)c1c(C)[nH]c(C(=O)COC(=O)c2ccc(C)s2)c1C	9%	.	.	?	.	.
COc1cc(-c2nnn(CC(=O)N3CCOCC3)n2)cc(OC)c1OC	0%	-1%	-2%	23%	1%	-11%
Cc1ccc2c(COC(=O)c3c(C)noc3C)cc(=O)oc2c1	3%	5%	?	-1%	-22%	-25%
COc1ccc(OCc2nnc(SCC(=O)NNC(=O)c3ccc(C)cc3)n2C)cc1	0%	-1%	-1%	0%	-4%	-2%[1.84 µM]
CCOC(=O)c1c(NC(=O)c2cccc(N3C(=O)CCC3=O)c2)sc2c1CCN(CC)C2	3%	7%	0%	-2%	13%	.
O=[N+]([O-])c1ccccc1N/N=C/c1cccc(O)c1O	10µM*	-8%	1.5µM*	?	3.5µM*	.
CCN(c1ccccc1)S(=O)(=O)c1ccc(Cl)c(NC(=O)CNC(C)c2ccccc2)c1 (stereo unspecified)	0%	.	.	15µM*	.	.
Cc1c(Cl)cccc1NC(=S)N(Cc1cccs1)C1CCCC1	-7%	1%	-3%	-11%	-4%	-13%
COc1ccc(-c2ccc(-c3noc(-c4ccccc4C)n3)c(OC)n2)cc1	-1%	1%	?	7%	0%	-6%
COc1ccc(-c2noc(CCCC(=O)N3CCN(c4cc(C)ccc4C)CC3)n2)cc1	13%	.	.	?	.	.
CC1CCCCN1C(=O)CSc1nc2ccccc2nc1Cc1ccccc1 (stereo unspecified)	.	.	-16%	.	.	.
CC1CCN(c2oc(-c3cccc4ccccc34)nc2C#N)CC1	?	?	?	?	?	11µM*
Cc1ccsc1/C=C1\SC(=S)N(CC2CCCO2)C1=O (stereo unspecified)	?	?	11µM*	?	13%	18%
Cc1ccc(Cl)cc1N(C)C(=O)c1cn(C2CCCCC2)c(=O)c2c1c1ccccc1n2C	.	.	-4%	.	.	-3%
CC(C)Cc1cc(C(=O)Nc2cccnc2)no1	10µM*	?	5.4µM*	?	0%	-4%
Cc1ccc(C2NC(=O)c3ccccc3N2)s1 (stereo unspecified)	18µM*	11%	?	?	-3%	10µM*
Cc1ccc(-n2nc3c(=O)n(CC(=O)NC(C)CCc4ccccc4)nc(C)c3c2C)cc1 (stereo unspecified)	13%	-34%	4%	0.65µM*	-32%	.
Cc1ccc2c(=O)cc(C(=O)Nc3ccc(S(=O)(=O)N4CCCCC4C)cc3)oc2c1C (stereo unspecified)	.	.	2%	.	.	14%
NC(=O)C1CCN(c2ncnc3c(-c4ccccc4)nsc23)CC1	13%	3.5µM*	11µM*	?	3.5µM*	12%
N#Cc1ccc(NC(=O)Cn2cnc(S(=O)(=O)N3CCc4ccccc43)c2)cc1	-8%	-4%	1%	-7%	-2%	.
COc1ccc(OC)c(CNn2c(-c3cccc(C)c3)nc3ccccc3c2=O)c1	-9%	-4%	-16%	18µM*	-3%	-15%
Cc1ccnc(NC(=O)c2cc3ccccc3oc2=O)c1	?	1.1µM*	0.85µM*	?	1.6µM*	11µM*
COc1ccc(Cl)cc1-c1nc(-c2ccncc2)no1	?	18%	1%	?	29%	28µM*

Screening results from PubChem BioAssay.
